High-throughput results (PubChem)
Shown are actives, neighbours in structure and some others; about 8.2% of the full set was active somewhere.
SW480 rereplic: induces DNA re-replication in SW480 colon adenocarcinoma cells; AID 624297; Potency, µM (top dose mostly 46.1 µM), for the others: at the top dose re-replication activation, usual class: activators; 340,000 compounds, 1.8% hits; SW480 DNA re-replication, Hoechst DNA content imaging, 48 h; further: % of control where 0% means no effect; nearly all actives have a fitted effect of over 55% in size
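SW480 cells exposed to compounds for 48 hr at 37 C, 5% CO2, then Hoechst-stained 40 min. Nuclear DNA content imaged by fluorescence scanning (405 nm excitation, 500-530 nm emission); re-replication scored as increased high-intensity nuclei.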
MCF10A rereplic: DNA re-replication induction in MCF 10a cells; MCF 10A DNA re-replication, Hoechst nuclear intensity, 48 h; Potency, µM (doses to about 46.1 µM), without a hit: top-dose activity, positive = re-replication, hits mostly activators; 350,000 compounds, 2.9% hits; AID 624296; further: % of control where 0% means no effect; nearly all actives have a fitted effect of over 50% in size
KB-V1 MDR tox: KB-V1 MDR subline cytotoxicity; KB-V1 MDR cells viability, CellTiter-Glo, 72 h; Potency, µM (doses to about 46.1 µM), hits mostly cytotoxic; 400,000 compounds, 3.4% hits; further: on the % scale 0 is the no-effect control and ±100 the full control effect; nearly all actives have a fitted effect of over 60% in size
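Following 72 h at 37 degrees C with compound, KB-V1 cell viability was read by CellTiter-Glo luminescence, medium being phenol-red-free DMEM plus 10% FBS; concentration-response parameters came from normalized, curve-fitted qHTS data.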
KB-3-1 tox: kills parental KB-3-1 adenocarcinoma cells; 400,000 compounds, 1.4% hits; Potency, µM (top dose mostly 46.1 µM), most hits filed as cytotoxic; KB-3-1 viability, CellTiter-Glo ATP luminescence, 72 h; further: on the % scale 0 is the no-effect control and ±100 the full control effect; nearly all actives have a fitted effect of over 60% in size
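Multi-concentration cytotoxicity screen in KB-3-1 cells grown in DMEM lacking phenol red with 10% FBS. After 72 h at 37 °C with compound, ATP-dependent luminescence was recorded.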
ELG1 DNA repair: blocks ELG1-dependent DNA repair in HEK293T cells | HEK293T ELG1-luciferase reporter, luminescence, 16 h; DNA damage induced by 5-fluorouridine | Potency, µM (doses to about 46.1 µM), for the others: at the highest dose activity change, negative = inhibition, actives largely listed as inhibitors | 330,000 compounds, 2.3% hits | AID 504467; further: on the % scale 0 is the no-effect control and ±100 the full control effect; nearly all actives have a fitted effect of over 55% in size
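Quantitative HTS, concentration-response format. 2,000 cells/well co-treated with 5-fluorouridine and compound, 16 hr in 5% CO2 at 37 °C; ONE-Glo luminescence read after 30 min.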
Active calls of the source: *; i = inactive; ? = inconclusive; / = no result shown; ! = repeats disagree; [ ] = dose if it differs, or a comment. The call rests on the fitted dose curve; in most records, active means well fitted curve in the direction sought with a large enough effect; inconclusive means small, poorly fitted or top-dose-only effect, or another doubt; inactive means no such curve, though single readings can be large; an effect the other way counts as inactive or inconclusive. Potency means the concentration at half of the fitted maximal effect.

SMILES | SW480 rereplic | MCF10A rereplic | KB-V1 MDR tox | KB-3-1 tox | ELG1 DNA repair
CN1CCN(c2nc(-c3ccc(Br)cc3)nnc2-c2ccccc2)CC1 | 0% | ? | 26µM* | i | ?
Cc1cccc(C)c1NC(=O)COC(=O)c1c2c(nc3ccccc13)/C(=C\c1ccc3c(c1)OCO3)CCC2 | ? | ? | i | i | ?
Cc1ccc2ccccc2c1CSc1nc(N)nc2c1ncn2CC(C)C | 2% | 21% | 21µM* | i | /
C#Cc1ccc([C@H]2C=C(C(=O)N3CCN(Cc4ccc5c(c4)OCO5)CC3)O[C@@H](OCC)[C@@H]2CCCO)cc1 | 1% | 24% | i | i | 18µM*
O=C(NCCc1ccc(F)cc1)C(=O)NCC(c1cccs1)S(=O)(=O)c1ccc(Cl)cc1 (centres undefined) | / | / | i | i | /
Cc1ccc(NC(=O)c2nc[nH]c2C(=O)NCCCNC(=O)c2[nH]cnc2C(=O)Nc2ccc(C)cc2)cc1 | 1% | -28% | i | i | 5.2µM*
Cc1cc(C)c2c(=O)n(CC(=O)NC3CCCC3)sc2n1 | 26% | 21µM* | i | ? | 0%
C=C(C)Cn1c(SCC(=O)N/N=C/c2cccc(O)c2)nc2ccccc2c1=O | ? | -28% | ? | i | 21µM*
CN1C(=O)C(O)(CC(=O)c2ccc(F)cc2)c2cc(Br)ccc21 (centres undefined) | ? | ? | i | 26µM* | 4%
COc1ccccc1-c1cc(C(=O)Nc2c(C)nn(Cc3ccc(Cl)cc3)c2C)no1 | / | / | i | ? | /
Cc1ccc(NC(=O)CCNS(=O)(=O)c2ccccc2)cc1S(=O)(=O)N1CCOCC1 | -4% | 2% | i | i | ?
COc1ccc(-c2oc3ncn(CCN4CCOCC4)c(=N)c3c2-c2ccc(OC)cc2)cc1 | ? | 13µM* | ? | ? | 21µM*
N#CC1=C(SCC(=O)NC23CC4CC(CC(C4)C2)C3)NC(=O)C(C#N)C12CCCCC2 (centres undefined) | 13% | 16µM* | 12µM* | ? | 13µM*
COc1cc(/C=C/C(=O)c2ccc(C)cc2)ccc1OCC#N | 16µM* | ? | 15µM* | ? | ?
CCOC(=O)[C@]12CCC=C1N(CCC1=CCCCC1)C(=O)[C@H](CC(=O)NCc1cccc3ccccc13)C2 | / | / | ? | i | /
CC1CC(C)CN(C(=O)c2ccc3c(=O)n(Cc4ccc5c(c4)OCO5)c(=S)[nH]c3c2)C1 (centres undefined) | 22% | 10% | 15µM* | i | ?
COc1ccccc1S(=O)(=O)N[C@@H]1CC[C@@H](CCn2cc(C3CC3)nn2)O[C@@H]1CO | / | / | i | i | /
O=C1c2ccccc2NC(c2ccc(-c3cccc([N+](=O)[O-])c3)o2)N1O (centres undefined) | 25% | 20% | 2.3µM* | ? | ?
COC(=O)C1=C(CN2CCc3ccccc32)NC(=O)NC1c1cc(C)ccc1C (centres undefined) | 0% | 3% | i | i | 13µM*
O=C(CSCc1ccccc1)NC1CCSC1=O (centres undefined) | 3% | ? | i | i | 17%
OCCOc1cccc(CN2CCC(CO)(CCOc3ccccc3)CC2)c1 | 18µM* | 3% | i | i | 1%
N#Cc1c(NC(=O)CSc2nnnn2C2CCCCC2)sc2c1CCCC2 | -2% | 27% | 23µM* | i | 0%
CC(C)CNC(=O)c1ccccc1NC(=O)CCSc1ccccc1 | 1% | ? | 21µM* | i | -22%
COc1ccc(C(CCNCc2ccc(OC(C)C)cc2)C(C)C)cc1 (centres undefined) | 19% | -12% | 15µM* | i | -17%
COc1cc(NC(=O)C(C)Oc2ccccc2)c(OC)cc1NC(=O)c1ccccc1 (centres undefined) | 20% | 30% | / | / | 15µM*
SMILES | SW480 rereplic | MCF10A rereplic | KB-V1 MDR tox | KB-3-1 tox | ELG1 DNA repair
COc1cc(/C=C/C(=O)c2ccc(F)cc2)cc(OC)c1OC | 18µM* | ? | ? | i | ?
COc1ccc2[nH]c(=O)c(CN(C(=O)NC3CCCCC3)C3CCCCC3)cc2c1 | 16% | 2% | 10µM* | ? | 1%
Cc1ccc(OCC(=O)NC(=S)Nc2cccc(NC(=O)c3ccc(Cl)cc3Cl)c2)cc1 | -7% | 22% | ? | i | -13%
CCOC(=O)c1cc(-c2ccccc2)n(CCC(=O)Nc2ccc(OC)c(Cl)c2)c1C | / | / | i | i | /
COc1ccc(-c2cnc3c(NC=O)cc(-c4ccc(S(C)(=O)=O)cc4)cn23)cc1OC | / | / | i | ? | /
CCc1ccc(NC(=O)N(Cc2cccnc2)Cc2ccco2)cc1 | -5% | 1% | 15µM* | i | 10%
CCC1CCCCN1CCCNC(=O)Cn1ncn2nc(-c3ccc(OC)cc3)cc2c1=O (centres undefined) | 1% | ? | ? | i | ?
Cc1cc(NC(=O)C2CCCCC2)n(-c2nc3ccccc3[nH]2)n1 | 2% | ? | ? | ? | ?
COc1ccc(CC(=O)Cc2ccc(OC)c(OC)c2)cc1OC | / | / | i | i | /
CCOC(=O)N1CCN(c2nc(-c3cccc(OC)c3)cc(C(F)(F)F)n2)CC1 | 0% | ? | i | i | -24%
CCc1cc(=O)n2[nH]c(-c3ccccc3)c(-c3ccccc3)c2n1 | 21µM* | ? | i | ? | ?
CCOc1ccc(C2=Nn3c(CC)nnc3SC2)cc1 | 2% | 13% | i | i | ?
CCN(CC)S(=O)(=O)c1cccc(S(=O)(=O)N2CCCCC2)c1 | 7% | -1% | i | i | -3%
O=C(N/N=C/c1cccc(O)c1)c1ccc(COc2cccc3cccnc23)cc1 | -4% | 13% | i | i | 19%
Nc1ccc(C(=O)Oc2ccccc2)c(O)c1 | 24% | 16% | / | / | /
CC1CN(CCc2ccccc2)c2nc3c(c(=O)n(CC(N)=O)c(=O)n3C)n2C1 (centres undefined) | ? | -1% | i | i | 7%
COc1ccc(NS(=O)(=O)c2ccc(Cl)c(NC(=O)c3ccccc3F)c2)cc1 | 13% | 0% | / | / | ?
COc1ccc(NC(=S)NNC(=O)c2nnn(-c3ccccc3)c2C)cc1 | 4.1µM* | -66% | 18µM* | i | -3%
Cc1onc(-c2ccccc2)c1C(=O)NCCCc1ccccc1 | 0% | -3% | i | i | 0%
Cc1ccc(C(=O)N/N=c2\oc3ccccc3cc2C(N)=O)cc1 | -9% | 4% | i | i | -18%
COc1ccc(C(NC(=O)c2cccnc2)c2cc(Cl)c3cccnc3c2O)cc1OC (centres undefined) | ? | 13µM* | 6.5µM* | ? | ?
Cc1ccccc1Cn1c(C)c(CNCCCc2ccccc2)c(C(=O)O)c1C | / | / | ? | i | /
